The record followed here is PubChem BioAssay (NCATS).

Several values for one entry are separate records, joined by “and”; a condition that tells them apart may be missing. Equal values may be shown once. Inconclusive results are not listed. Activity calls are given as the source filed them. The call rests on the fitted dose curve; in most records, active means well fitted cell-killing curve with a large enough effect; inconclusive means small, poorly fitted or top-dose-only effect; inactive means flat fitted curve, though single readings scatter.

The nature of test [1]: Cell Viability - LYMP2-023 (AID 975).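 Further: cells exposed to compound for 24 hours at 37 °C; nearly all actives have a fitted effect of over 55% in size.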 In short, it runs like this:
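LYMP2-023 human lymphoblastoid cells, 2500/well, preincubated 5 hr at 37 C, then compound-treated 24 hr at 37 C in complete medium. CellTiter-Glo luminescence (ATP) after 30 min at room temperature; AC50 from Hill-equation fits; tetraoctylammonium bromide positive control.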

Test [2] in a line: Cell Viability - LYMP2-025 (AID 976). In short, it runs like this: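 Human lymphoblastoid LYMP2-025 cells, 2500/well, exposed 24 h at 37 C in complete medium in 1536-well qHTS. Viability as cellular ATP by CellTiter-Glo luminescence; AC50 from Hill fits of concentration-response data.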
Test [3] can be described thus: Cell Viability - LYMP2-002 (AID 977).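 Further: compound exposure lasted 24 h at 37 °C.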 In short, it runs like this:
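Cytotoxicity is scored as concentration-dependent loss of cellular ATP in a human lymphoblastoid line after 24 hr compound treatment at 37 C. AC50 is obtained by modelling concentration-response data with the Hill equation.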

Test [4] is described as follows: Cell Viability - LYMP2-006 (AID 978).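 Further: cells exposed to compound for 24 hours; nearly all actives have a fitted effect of over 60% in size.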 In short, it runs like this: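 In this cytotoxicity screen, the human lymphoblastoid line grew in complete medium with test compounds for 24 hr at 37 C. Cellular ATP served as the viability signal.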
Test [5] is described as follows: Cell Viability - LYMP2-007 (AID 979).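 Further: cells exposed to compound for 24 h before reading; nearly all actives have a fitted effect of over 60% in size.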 In outline: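 Human lymphoblastoid LYMP2-007 cells (2500/well) preincubated 5 h at 37 C, then treated 24 h at 37 C in complete medium. Viability by CellTiter-Glo ATP luminescence after 30 min at room temperature; AC50 from Hill fits.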
A short description of test [6]: Cell Viability - LYMP2-008 (AID 980). Further: nearly all actives have a fitted effect of over 60% in size. In short, it runs like this: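 LYMP2-008 lymphoblastoid cells (2500/well) plated 5 h, then treated 24 h at 37 C in complete medium. Viability read as intracellular ATP by CellTiter-Glo luminescence after 30 min at room temperature; AC50 from Hill fits.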
Test [7] in a line: Cell Viability - LYMP2-010 (AID 981).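 Further: cells exposed to compound for 24 hours at 37 °C; nearly all actives have a fitted effect of over 55% in size.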 In short, it runs like this: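 Human lymphoblastoid LYMP2-010 cells (2500/well) treated 24 h at 37 C in complete medium; viability read as intracellular ATP by CellTiter-Glo luminescence. AC50 from Hill fits of concentration-response data; tetraoctylammonium bromide positive control.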
A short description of test [8]: Cell Viability - LYMP2-012 (AID 982).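 Further: cellular ATP by luciferase luminescence where a drop means cytotoxicity; cells exposed to compound for one day before reading; nearly all actives have a fitted effect of over 55% in size.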
A short description of test [9]: Cell Viability - LYMP2-014 (AID 983). Further: nearly all actives have a fitted effect of over 50% in size. In outline:
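LYMP2-014 human lymphoblastoid cells, 2500/well, treated 24 h at 37 C in complete medium; viability by CellTiter-Glo ATP luminescence after 30 min at room temperature. AC50 from Hill fits of qHTS concentration-response; tetraoctylammonium bromide positive control.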

A short description of test [10]: Cell Viability - LYMP2-016 (AID 984).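 Further: cells exposed to compound for 24 hours at 37 °C; nearly all actives have a fitted effect of over 55% in size.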 In short, it runs like this: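 Concentration-dependent ATP depletion measured in LYMP2-016 lymphoblastoid cells, 24 h, 37 C; luciferase-based luminescent detection; Hill-equation AC50.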
Potency means the concentration at half of the fitted maximal effect.

On to `Oc1cc(Cl)c(Cl)cc1Cl`, for which the Potency entry in [1], in test [2], in test [3], in test [4], in [5] and in [6] was “inactive” each time. The Potency entry in test [7], in [8], in [9] and in test [10] was “inactive” throughout.
Consider `CCOC(=O)c1ccccc1C(=O)OCC`, for which the Potency result in test [1], in test [2], in test [3], in test [4], in [5] and in test [6] was “inactive” in each case. Also, the Potency result in test [7], in test [8], in test [9] and in [10] was “inactive” throughout.
Regarding `C[C@H]1CCC[C@H](O)CCCCCc2cc(O)cc(O)c2C(=O)O1`, the Potency result in test [1], in [2], in [3], in [4], in test [5] and in [6] was “inactive” throughout. The Potency result in test [7], in test [8], in [9] and in test [10] was “inactive” in each case.
For `O=C1C2CC=CCC2C(=O)N1SC(Cl)(Cl)Cl` (centres undefined), the Potency is 3.98 µM (active) and 7.94 µM (active) in test [1]; 6.31 µM (active) and 10 µM (active) in test [3]; 7.94 µM (active) and 10 µM (active) in test [4]; 7.94 µM (active) and 5.01 µM (active) in [5]; 12.6 µM (active) and 10 µM (active) in test [6]; 2.51 µM (active) and 3.16 µM (active) in test [7]. The Potency is 2.51 µM (active) and 5.01 µM (active) in test [8]; 5.01 µM (active) and 6.31 µM (active) in test [9]; 5.01 µM (active) and 7.94 µM (active) in test [10].
Turning to `Clc1ccccc1Cl`, the Potency result in test [1], in [2], in test [3], in [4], in test [5] and in test [6] was “inactive” throughout. For the same compound, the Potency entry in test [7], in test [8], in test [9] and in test [10] was “inactive” in each case.
On to `CCCCCCCCOC(=O)c1ccccc1C(=O)OCCCCCCCC`, for which the Potency entry in test [1], in test [2], in test [3], in [4], in [5] and in test [6] was “inactive” throughout. Further, the Potency result in test [7], in test [8], in test [9] and in test [10] was “inactive” each time.
Consider `O=[N+]([O-])c1ccccc1`, for which the Potency result in test [1], in [2], in [3], in [4], in [5] and in [6] was “inactive” in each case. In addition, the Potency entry in [7], in [8], in test [9] and in [10] was “inactive” each time.
`COc1ccc2c(c1OC)C(=O)OC2C1c2cc3c(cc2CCN1C)OCO3` (centres undefined): the Potency entry in test [1], in [2], in test [3], in [4], in test [5] and in test [6] was “inactive” in each case. Moreover, the Potency result in test [7], in test [8], in [9] and in [10] was “inactive” throughout.
With `ClC(Cl)(Cl)Cl`, the Potency result in [1], in test [2], in test [3], in test [4], in [5] and in [6] was “inactive” throughout. In addition, the Potency result in test [7], in [8], in test [9] and in test [10] was “inactive” throughout.
On to `O=C(O)C(Cl)(Cl)Cl`, for which the Potency entry in test [1], in test [2], in [3], in test [4], in test [5] and in test [6] was “inactive” in each case. Also, the Potency entry in test [7], in test [8], in [9] and in [10] was “inactive” throughout.
Take `O=CC=O`: the Potency entry in test [1], in [2], in test [3], in [4], in test [5] and in test [6] was “inactive” throughout. The Potency result in [7], in test [8], in test [9] and in test [10] was “inactive” throughout.
Consider `NNC(N)=O`, for which the Potency result in test [1], in test [2], in [3], in [4], in [5] and in [6] was “inactive” throughout. Further, the Potency entry in test [7], in test [8], in [9] and in [10] was “inactive” throughout.
For the compound `O=C/C=C/c1ccccc1`, the Potency entry in test [1], in test [2], in test [3], in [4], in [5] and in test [6] was “inactive” in each case. Besides, the Potency entry in [7], in test [8], in [9] and in [10] was “inactive” throughout.
As for `CC(C)(C)c1cc(O)ccc1O`, the Potency result in test [1], in test [2], in [3], in [5] and in test [6] was “inactive” each time. For the same compound, the Potency in test [7] and in test [8] was 50.1 µM (active) each time.
Regarding `C[C@H]1CC[C@@H]2[C@@H](C)[C@H]3[C@H](C[C@H]4[C@@H]5CC=C6CC(O[C@@H]7O[C@H](CO)[C@H](O)[C@H](O[C@@H]8O[C@H](CO)[C@@H](O)[C@H](O)[C@H]8O)[C@H]7O[C@H]7O[C@@H](C)[C@H](O)[C@@H](O)[C@H]7O)CC[C@]6(C)[C@H]5CC[C@]34C)N2C1` (some centres undefined), the Potency in [1] was 39.8 µM (active); in test [2] it was 39.8 µM (active); in test [3], 50.1 µM (active); in test [5], 50.1 µM (active); in test [6], 50.1 µM (active); in [7], 39.8 µM (active). The results for the Potency in test [8] and in [9] were 31.6 µM (active) and 50.1 µM (active), respectively.
